Hit rate of the full screen: of about 68,000 compounds, about 2,700 (4%) showed an effect of 50% or more. Only a selection was taken, and strong results are over-represented in it overall.

The test system of the assay is Plasmodium berghei. Nature of the assay: Screen against P. berghei liver stage (PbLuc), transformed with Luciferase, at 2uM. Type of assay: functional, HepG2. Particulars: tested at 2 uM.
Consider `CN(C)C(CNC(=O)NCc1cc[nH]n1)c1ccco1` (stereo unspecified), for which the INHIBITION is 53.61%.

As for `NC1CCc2nc(-c3ccncc3)nc(Nc3cccc(F)c3)c2C1` (stereo unspecified), the INHIBITION is -23.54%. Then `CC(C)=CCS(=O)(=O)Cc1ccn(-c2cccc(F)c2)n1`, with 58.14%; and `COc1ccccc1CNC(=O)CN(C)C(C)c1nccs1` (stereo unspecified), with 38.91%; and `Cc1cc(F)ccc1C(=O)N1C[C@@H]2COC[C@]2(CN(C)C)C1`, with 25.58%. On to `COCCN1CCc2cc(C(=O)NC(C)C)c(NCC(C)C)nc2CC1`, for which the INHIBITION is given as 42.15%.

`CCn1c(Nc2ccccc2OC)nc2c(C)nn(C)c2c1=O`: the INHIBITION is reported as -18.88%. `CCOC(=O)c1c(NC(=O)CN2CCN(C(C)=O)CC2)sc2c1CCC2`: the INHIBITION is on record as 25.47%. As for `CN1CCc2ncc(CNc3cc(N(C)C)ncn3)n2CC1`, the INHIBITION was -14.45%. Turning to `CSc1nnc(C2CCN(C(=O)N3CCCC3)CC2)n1C`, the INHIBITION is 5.83%. Next, `Cn1c(CN2CCCCC2)nnc1C1CCN(c2nccc(N)n2)CC1`: 21.2%; `CS(=O)(=O)c1cc(Cl)cnc1C1CCN(C(=O)C2CCOCC2)CC1`: -33.32%. Next, `O=C(NCc1cc[nH]n1)N1CCN(c2ncccn2)CC1`: -23.42%; `CC(C)c1nc(C2CCCN2c2cnc3cc(F)c(F)cc3n2)no1` (stereo unspecified): 55.43%; `Cc1ccoc1C1=NNC(=CN2CCn3c(nnc3C(C)C)C2)O1`: 83.22%.

As to `CNC(=O)c1cc2c(s1)CCN(C(=O)CCC1CCCN(C)C1)C2` (stereo unspecified), the INHIBITION is -4.26%. With `Cn1ncc2c1C(COCC1CC1)CN(Cc1nccs1)C2` (stereo unspecified), the INHIBITION was -44.9%. For `CN(Cc1cn2c(n1)CN(CC1CCOC1)CC2)Cc1ccco1` (stereo unspecified), the INHIBITION was -0.38%. Next, `COc1ccccc1C(=O)Nc1cc(CC(C)C)nn1C`: 56.02%. Turning to `Fc1ccc(CN2CCCC(c3cc4ncccc4[nH]3)C2)cc1` (stereo unspecified), the INHIBITION is -6.41%.

Consider `CN1[C@@H](C(=O)NCC2CC2)C[C@@H]2CN(Cc3ccsc3)C[C@@H]21`, for which the INHIBITION is 59.5%. For the compound `Cc1cccc2nc(CN3CCCC3Cn3cncn3)cn12` (stereo unspecified), the INHIBITION came out at 78.28%.

In the case of `Cc1nc(C)n(CC2CCCCN2CC(=O)Nc2cc(C)on2)n1` (stereo unspecified), the INHIBITION came to 64.16%.

For `Cc1nccc([C@@H]2C[C@@H]3CCN(S(C)(=O)=O)C[C@H]3O2)n1`, the INHIBITION is 26.65%. `CN1CCc2[nH]cnc2C12CCN(Cc1ccc(S(C)(=O)=O)cc1)CC2`: the INHIBITION is 18.54%. Then `Cc1c(C(C)NC2CCCC2)cnn1-c1ccc(F)cc1F` (stereo unspecified), with 12.43%. As to `Cc1c(CN2CC[C@@H](N3CCC(O)CC3)[C@H](O)C2)[nH]c2ccc(F)cc12`, the INHIBITION is 51.43%. Next, `COCc1noc(CN2CC(Cc3ccccc3)CC2=O)n1` (stereo unspecified): 14.12%; `Cc1nc(-c2ccccc2)nc2c1CCN(Cc1nccn1C)CC2`: 3.18%.

On to `Cc1nc(C)c(C(=O)N2CCCc3c(F)ccc(F)c32)o1`, for which the INHIBITION is on record as 44.71%.

Regarding `CNC(=O)N1CC[C@@H]2CN(Cc3cccc(OC)c3)S(=O)(=O)[C@@H]2CC1`, the INHIBITION was determined as -72.58%. Then `O=C(C1CC1)N1CCC2(CCN(Cc3cccc(F)c3)CC2)CC1`, with 27.05%; and `N[C@@H]1CC[C@H](C(=O)NCCn2cc(Cl)cn2)C1`, with 61.95%; and `O=C(c1ccco1)N1CCOC2(COCCN(c3ncccn3)C2)C1` (stereo unspecified), with 36.06%. Next, `Cc1nn(C)c(N2CCOCC2)c1CNC(C)c1ccco1` (stereo unspecified): -39.37%; `CN(C)Cc1nnc(C2CCN(c3ncccc3Cl)CC2)n1C1CC1`: 84.18%.

Regarding `O=C(Nc1cccnc1)[C@@H]1C[C@H]2OCC[C@H]2N(Cc2ccsc2)C1`, the INHIBITION was -83.74%.

Consider `O=C(CN1CCS(=O)(=O)CC1)Nc1ccc(N2CCCC2)nc1`, for which the INHIBITION is given as -4.89%.

Consider `Cc1cccc(CN2CCc3onc(Cn4cccc4)c3C2)n1`, for which the INHIBITION came to 15.36%. Then `CN(C)CCN(C)C(=O)Cn1cccc2cc(-c3ccc(F)cc3)nc1-2`, with 31.81%; and `CC(=O)NCCCSC1CCN(c2ccccc2F)C1=O` (stereo unspecified), with 75.22%. `Cn1cc(C(=O)N2CC[C@@H]3[C@@H]2CCN3Cc2ccccc2)cn1`: the INHIBITION was found to be 28.85%. Next, `O=C(C1CN(c2ncc(F)cn2)CC12CCOCC2)N1CC=CC1` (stereo unspecified): -78.69%; `CCc1noc(C(C)N2CCN(c3ncnc4sccc34)CC2)n1` (stereo unspecified): 52.89%; `COc1ccnc(N2CCN(C(=O)c3csnn3)CC2)n1`: 36.66%. Then `CC(C)(C)NC(=O)c1ccn(COc2c(Cl)cccc2Cl)n1`, with 31.42%; and `Cc1ccc(CNC2(Cc3cc(-c4ccc(F)cc4)on3)COC2)o1`, with 44.15%. Then `COCCc1noc(-c2ccc(=O)[nH]c2)n1`, with -18.6%; and `CCc1c(C(=O)O)nnn1-c1ccc(C)cc1C`, with -54.75%. Consider `c1cnn([C@@H]2CN(Cc3nccs3)[C@@H]3CCCO[C@@H]32)c1`, for which the INHIBITION is on record as 13.61%.

Take `O=C(NCCn1ccnc1)N1CCN(c2nccs2)CC1`: the INHIBITION is on record as -16.42%. Then `CCc1n[nH]c(C2CN(C(=O)c3cc4c(s3)CCCC4)CCO2)n1` (stereo unspecified), with 20.28%; and `CC(NCc1cn(CCC(N)=O)c2ccccc12)c1nncn1C` (stereo unspecified), with -81.84%; and `CN(CC1COCCO1)c1ncnc2cc(F)ccc12` (stereo unspecified), with 22.62%. Regarding `O=C(CCn1cc(Cl)cn1)N1CCN(CC2CC2)[C@@H]2CS(=O)(=O)C[C@@H]21`, the INHIBITION stood at 59.48%. Next, `CC(CO)(NCc1noc(Cc2ccccc2)n1)C1CCCCC1` (stereo unspecified): -69.13%.

Values taken from ChEMBL document CHEMBL4513216, “Probing the Open Global Health Chemical Diversity Library for Multistage-Active Starting Points for Next-Generation Antimalarials” (ACS Infect Dis, 2020).
